From PubChem BioAssay
TNFa cytotox: cytotoxicity in TNFa-stimulated HUVEC, primary screen, cytotoxicity control for VCAM1 expression modulator project, imaging, Hoechst nuclei count; HUVEC TNFalpha-stimulated, Hoechst cell count; cell count reduction, % at 2 µM; actives 0.17% (n = 93,000);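 active = cell count reduction exceeding the screen mean by over 5 SD, scaled to untreated wells per plate, cut at about 78% in these data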;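 note: cells counted after 24 h of TNF alpha exposure following the 1 h pretreatment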
VCAM1 TNFa inh: inhibitors of TNFa-induced VCAM1 expression, primary screen, imaging, HUVEC, TNFa stimulus, immunofluorescence; HUVEC TNFa-induced VCAM-1 immunofluorescence, high-content imaging; inhibition, % at 2 µM; actives 0.48% (n = 95,000);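 active = inhibition above the batch mean plus 3 SD, with images confirmed as a hit by eye, cut at about 37% in these data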;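 note: 0% = TNF-stimulated DMSO wells and 100% = unstimulated control wells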
NFkB transloc pot: enhancers of NFkB p65 translocation in HUVEC – imaging, IL-1B stimulus, high-content imaging, primary screen | HUVEC IL-1B NFkB p65 nuclear translocation imaging | activation, % at 2 µM | actives 0.3% (n = 94,000) | AID 819, 2007;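 active = activation above 40%, about the mean plus 3 SD, also judged a hit on visual image review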;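 note: percent activation is computed from the nuclear over cytoplasmic p65 intensity ratio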
E-sel TNF inh: E-selectin induction blockers in HUVEC – imaging, immunofluorescence, high content, primary screen; actives 0.71% (n = 120,000); HUVEC TNFa-induced E-selectin immunofluorescence; inhibition, % at 2 µM; AID 1246, 2008;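 active = inhibition above the batch mean plus 3 SD, and confirmed as a hit on visual image review, cut at about 43% in these data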;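 note: 0% = TNF-stimulated DMSO wells and 100% = unstimulated control wells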
IL1B NFkB inh: inhibitors of IL-1B driven NFkB p65 nuclear import, primary screen, imaging, HUVEC, IL-1B stimulus, high-content imaging. AID 796, 2007. actives 0.43% (n = 94,000). inhibition, % at 2 µM. HUVEC IL-1B NFkB p65 nuclear translocation imaging;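 active = inhibition above about 30% together with a positive call from visual inspection of the well image, limit read from the data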;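 note: nuclear over cytoplasmic p65 intensity ratio measured by imaging; 0% = IL-1B stimulated DMSO wells and 100% = unstimulated DMSO wells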
IL1B cytotox: cytotoxicity in IL-1B stimulated HUVEC, primary screen, cytotoxicity control for IL-1B NFkB translocation project, imaging, Hoechst nuclear count, IL-1B stimulus | cell count reduction, % at 2 µM | actives 0.41% (n = 94,000) | HUVEC cell count loss;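 active = cell count reduction more than 3 SD above the screen-wide mean, cut at about 70% in these data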;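 note: normalized per plate to untreated control cells as the no-loss baseline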
The depositor's hits bear a star; u = inconclusive; x = not tested or not shown. This is a sample that favours compounds with a hit; in the whole collection about 1.8% have one here.

SMILES	TNFa cytotox	VCAM1 TNFa inh	NFkB transloc pot	E-sel TNF inh	IL1B NFkB inh	IL1B cytotox
O=C(O)C=C1CCN(c2ncc(C(F)(F)F)cc2Cl)CC1	-12.1	-0.6	-11.1	-13.3	11.1	18.6
O=C(Nc1ccc(-c2cn3ccccc3n2)cc1)c1cccs1	x	x	x	-7.8	x	x
C=CCn1c(COc2ccc3c(c2)CCCC3)nnc1SCC(=O)Nc1cccc(SC)c1	-5.0	-2.5	0.6	-19.8	-0.6	16.2
CC12CCC3(CO)COC(c4ccccc4O1)C2C3 (centres undefined)	x	x	x	55.2*	x	x
O=C(NN=C1CCCCCCCCCCC1)c1ccccc1F	x	x	x	17.6	x	x
O=C(NC1CCSC1=O)C1CCCCC1 (centres undefined)	x	x	x	-9.9	x	x
Cc1[nH]n(-c2ccc([N+](=O)[O-])cc2)c(=O)c1N=Nc1nc2ccccc2s1	-3.9	52.4*	18.8	19.1	-18.8	-14.1
Cc1onc(-c2ccccc2Cl)c1C(=O)Nc1ccccc1	-2.9	25.7	0.1	-7.0	-0.1	-12.7
CCOC(=O)Cc1nnc(NC(=O)CSc2ccc(Cl)cc2)s1	-0.7	26.3	x	67.1*	x	x
COC(=O)CS(=O)(=O)c1nnc([C@H](Cc2ccccc2)NC(=O)OC(C)(C)C)o1	18.7	32.2	-9.9	30.8	9.9	18.5
CC(Sc1nc(N)cc(=O)[nH]1)C(=O)NC1CCCCC1 (centres undefined)	-9.9	93.5*	2.4	-24.4	-2.4	5.3
C=CCc1ccc(OCCCCN2CC(C)OC(C)C2)c(OC)c1 (centres undefined)	-6.5	22.7	-12.7	23.3	12.7	-2.5
CC1CCCCC1NC(=O)c1nn(C)c(=O)c2ccccc12 (centres undefined)	6.0	-2.1	78.2*	-29.2	-78.2	-8.6
COc1nc(N/N=C/c2ccccc2F)nc(N2CCCCC2)n1	-6.7	8.2	12.6	-8.7	-12.6	-13.6
CCCOC(=O)c1ccc(NC(=O)Oc2ccccc2)cc1	100.0*	u	-11.8	-3.6	11.8	-25.6
COC(=O)C1=C(C)N(c2ccc(Cl)c(Cl)c2)C(=O)C1	-10.8	-17.0	55.4*	-13.7	-55.4	-13.2
c1ccc(Nc2ccc(-n3ccnc3)nn2)cc1	x	x	x	14.7	x	x
CCN1C(=O)c2cccc3c(NC(=O)c4cccc(N5C(=O)CCC5=O)c4)ccc1c23	-17.5	0.9	0.9	60.1*	-0.9	12.2
O=c1c(N=Nc2ccc(O)cc2)c(-c2ccccc2)[nH]n1-c1ccc([N+](=O)[O-])cc1	x	x	x	-28.9	x	x
CC(C)CN1C(=O)c2ccccc2C1(O)Cc1ccccc1 (centres undefined)	-2.9	-6.3	0.7	9.6	-0.7	-19.1
CC1CCN(c2c(NCc3ccc(C(=O)NCc4ccco4)cc3)c(=O)c2=O)CC1	x	x	x	2.0	x	x
COc1ccccc1C(=O)Nc1nnc(-c2ccc3c(c2)CCCC3)o1	-25.3	18.5	-53.3	-17.5	53.3*	-13.9
O=C(NC1CC1)c1c[nH]c2ccc(S(=O)(=O)Nc3cccc(C(F)(F)F)c3)cc2c1=O	-4.9	4.5	2.5	13.0	-2.5	90.9*
Cc1ccc(S(=O)(=O)N2CCSC2C(=O)O)cc1 (centres undefined)	3.3	0.2	-6.8	-26.8	6.8	74.9*
Cc1cc(C)cc(OCC(=O)Nc2ccc(F)cc2)c1	-8.0	3.5	-3.6	-6.2	3.6	84.5*
Nc1nc(C(=O)N2CCOCC2)nn1S(=O)(=O)c1ccc(Cl)cc1	1.1	7.1	3.2	0.5	-3.2	91.8*
Cn1c(=O)[nH]c(=O)c2c1nc(N1CCCCC1)n2CCCSc1nnnn1-c1ccccc1	x	x	x	89.2*	x	x
O=C(NCCc1ccccc1)C(=O)Nc1ccc([N+](=O)[O-])cc1	x	x	x	-12.2	x	x
CCOc1ccccc1N(CC(=O)Nc1cccnc1)S(=O)(=O)c1ccc(C)cc1	x	x	x	-5.4	x	x
